Source: PubChem
Shown are actives, neighbours in structure and some others; about 2.2% of the full set was active somewhere.
HSP90 refold inh = HSP90 refolding inhibition in rabbit reticulocyte lysate | luciferase refolding luminescence, 3 h | inhibition, % at 5.6 µM | 290,000 compounds, 0.91% hits | AID 1789;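 active = inhibition above the screen-wide mean plus 3 SD, computed separately per campaign, cut at about 16% in these data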;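 note: inhibitors lower the luminescence because luciferase stays unfolded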
LGR2 antag = inhibitors of bursicon-induced Drosophila LGR2 receptor cAMP signaling | HEK293 LGR2, CRE-luciferase, bursicon-stimulated, 4 h | inhibition, % at 9.99 µM | 380,000 compounds, 0.35% hits;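 active = drop in luminescence signal, shown as inhibition above about 50% in the replicate tests, limit read from the data, passing the limit was not always enough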;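 note: agonist challenge used bursicon conditioned medium at about half maximal strength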
TROY signal inh = TROY signaling inhibition. 360,000 compounds, 0.98% hits. Q293 LMP1-TROYcd NF-kB luciferase reporter, 4 h. inhibition, % at 10 µM;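 active = compounds whose plate-normalised and pattern-corrected inhibition of the luciferase reporter signal at the single screening dose is 50% or more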
TWEAK-Fn14 inh = TWEAK-Fn14 signaling inhibition | inhibition, % at 10 µM | TWEAK-stimulated Fn14 reporter cells, luciferase luminescence, 8 h | 360,000 compounds, 2% hits; in the data active = inhibition above about 50%
Large screens that a line does not name were inactive.

O=S(=O)(/C(=C/c1ccc(C(F)(F)F)cc1)c1nc2ccccc2[nH]1)c1ccccc1	LGR2 antag inconclusive, TWEAK-Fn14 inh 63
N#CC1=C(N)Oc2c(ccc3ccccc23)C1c1cccs1 (stereo not drawn)	none (no result: LGR2 antag, TROY signal inh, TWEAK-Fn14 inh)
O=C(CCN1C(=O)/C(=C/c2ccccc2)SC1=S)NCCCN1CCOCC1	none
Cc1ccc(C)c(Cn2nnc3c(=O)[nH]c(C(=O)NCc4ccco4)nc32)c1	none
CC(C)NC(=O)Nc1cccc2c1O[C@@H](CN(C)Cc1ccc(-c3ccccc3)cc1)[C@@H](C)CN([C@@H](C)CO)C2=O	none (no result: HSP90 refold inh, TROY signal inh, TWEAK-Fn14 inh)
C[C@H]1CN([C@@H](C)CO)C(=O)c2cc(C#CC3(O)CCCC3)cnc2O[C@H]1CN(C)C(=O)Cc1cccnc1	none (no result: HSP90 refold inh, TROY signal inh, TWEAK-Fn14 inh)
COc1ccc(-c2csc3nc(-c4cccnc4)nc(Cl)c23)cc1OC	TWEAK-Fn14 inh 53
O=C(Cn1ncc(Cl)c(Cl)c1=O)NC1CCCCC1	TWEAK-Fn14 inh 84 (no result: HSP90 refold inh)
COc1cc(NC(=O)C2=C(N3CCOCC3)/C(=C\c3ccc(Br)cc3)CC2)cc(OC)c1OC	none
CCC(=O)N(C)C[C@H]1Oc2ncc(-c3ccc(C(=O)N(C)C)cc3)cc2C(=O)N([C@H](C)CO)C[C@@H]1C	none (no result: HSP90 refold inh, TROY signal inh, TWEAK-Fn14 inh)
CC(=O)c1ccc(-n2c(CCC(=O)O)ccc2-c2cccs2)cc1	TROY signal inh 57, TWEAK-Fn14 inh 61
Cc1ccc(-n2nnc(-c3cccnc3)n2)cc1	none (no result: HSP90 refold inh)
Cc1cccc(NC(=O)Nc2ccc(Cl)c(Cl)c2)n1	TWEAK-Fn14 inh 58
CC1(c2nnnn2-c2ccc3c(c2)OCCO3)CCC(=O)N1CCc1ccccc1F (stereo not drawn)	TWEAK-Fn14 inh 68 (no result: HSP90 refold inh)
CC(C)C#Cc1cnc2c(c1)C(=O)N([C@@H](C)CO)C[C@@H](C)[C@@H](CN(C)C(=O)C1CCC1)O2	none (no result: HSP90 refold inh, TROY signal inh, TWEAK-Fn14 inh)
C[C@H]1CN([C@@H](C)CO)C(=O)Cc2cc(NC(=O)NC3CCCCC3)ccc2O[C@@H]1CN(C)S(C)(=O)=O	none (no result: HSP90 refold inh, TROY signal inh, TWEAK-Fn14 inh)
CCCC(=O)Nc1ccc(Sc2ccc([N+](=O)[O-])cc2)cc1	none (no result: LGR2 antag)
Cc1ccc(C(=O)n2c(=S)nc3ccccn32)cc1	none (no result: LGR2 antag, TROY signal inh, TWEAK-Fn14 inh)
COc1ccccc1NC(=O)NC1CC(=O)N(c2ccc3c(c2)OCCO3)C1 (stereo not drawn)	none (no result: HSP90 refold inh)
COc1ccc2cc(C(N)=O)c(=Nc3ccccc3)oc2c1	TWEAK-Fn14 inh 72
O=C(N/N=C/c1ccccc1)c1ccco1	none
COc1ccc(CNC(=O)Nc2nnc([C@@H]3C[C@H](O)[C@@H](CO)O3)s2)cc1	TWEAK-Fn14 inh 63 (no result: HSP90 refold inh)
O=C(C#Cc1ccccc1)c1ccco1	LGR2 antag 50.0, TROY signal inh 57.6, TWEAK-Fn14 inh 94.0
Cc1ccc(-n2nnc(-c3cnc4ccccc4c3)n2)cc1	TWEAK-Fn14 inh 63
O=C(C1CCCCC1)N1C[C@@H]2[C@H](c3ccccc31)[C@@H](CO)N2C(=O)c1ccccc1	none (no result: HSP90 refold inh, TROY signal inh, TWEAK-Fn14 inh)
CCC(=O)Nc1ccc2c(c1)C(=O)N(C)C[C@@H](OC)[C@H](C)CN(C(=O)COC)[C@@H](C)CO2	none (no result: HSP90 refold inh, TROY signal inh, TWEAK-Fn14 inh)
O=C1[C@H]2[C@@H](c3ccc(C(F)(F)F)cc3)N[C@]3(CCCN(Cc4ccc(F)cc4)C3=O)[C@H]2C(=O)N1Cc1ccccc1	TWEAK-Fn14 inh 95 (no result: HSP90 refold inh)
CC12CCC(=O)C=C1CCC1C2C(O)CC2(C)C(c3csc(N)n3)CCC12 (stereo not drawn)	none (no result: HSP90 refold inh)
COc1ccc(C(=O)/C=C/C(=O)N(CC(=O)NC2CCCCC2)Cc2ccc(F)cc2)c(O)c1	TROY signal inh 89, TWEAK-Fn14 inh 85 (no result: LGR2 antag)
CC(=O)Nc1ccc(C(=O)Nc2ccc(S(=O)(=O)NCC3CCCO3)cc2)cc1 (stereo not drawn)	none (no result: LGR2 antag)
Cc1ccc(S(=O)(=O)N[C@@H]2CC[C@@H](CCn3cc(C4CC4)nn3)O[C@H]2CO)cc1	none (no result: HSP90 refold inh, TROY signal inh, TWEAK-Fn14 inh)
N#CC(C#N)=C(Nc1ccc(F)cc1)SCc1cccc(F)c1	LGR2 antag 53, TROY signal inh 53
COc1ccccc1NC(=O)N1[C@H](C#N)[C@@H](c2ccccc2)[C@@H]1CO	none (no result: HSP90 refold inh, TROY signal inh, TWEAK-Fn14 inh)
O=C1NC[C@H](c2ccccc2)OC(=O)[C@H](Cc2ccc(F)cc2)C/C=C\C[C@H]1CC(=O)N(CCO)Cc1ccccc1	LGR2 antag 58 (no result: HSP90 refold inh)
CCOc1ccc(N/C(SCc2cccc([N+](=O)[O-])c2)=C(/C#N)C(N)=O)cc1	none
CCOc1cc(CNc2ccc3c(c2)OCCO3)cc(Br)c1OCC	HSP90 refold inh 16, TROY signal inh 77, TWEAK-Fn14 inh 81 (no result: LGR2 antag)
S=C(Nc1ccccc1Cl)Nc1ccc(Cl)cc1Cl	none
Fc1ccc(-c2nc3ccccc3c3nc4ccccc4n23)cc1	TWEAK-Fn14 inh 58 (no result: LGR2 antag)
